Values without a mark were called inactive. Results filed as inconclusive are left out. Where a call stands in place of a potency, no number is given. Active and inactive are the calls of the source. Unless noted, calls come from the whole dose curve; as a rule, active = well fitted curve in the direction sought with a large enough effect in the repeat runs; inconclusive = weak or mixed curves; inactive = no such curve, though single readings can be large; an effect the other way counts as inactive or inconclusive.
Assays:
[1] = molecular target: Acetylcholinesterase (Homo sapiens) (UniProt P22303); assay: Acetylcholinesterase (AChE) small molecule antagonists: fluorescence cell-based qHTS assay (AID 1347398; calls by dose curve; note: nearly all actives have a fitted effect of over 50% in size); settings: Potency: AChE activity
Procedure, shortened: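 SH-SY5Y, 2,000 cells/well, attached overnight; cmpd 30 min 37 C; acetylthiocholine/Thiolite Green cocktail 40 min RT; fluorescence Ex/Em 490/520 nm.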

[2] = molecular target: Acetylcholinesterase (Homo sapiens) (UniProt P22303); assay: Acetylcholinesterase (AChE) small molecule antagonists: enzyme-based qHTS assay with human liver microsomes (AID 1347399; calls by dose curve; note: nearly all actives have a fitted effect of over 60% in size); settings: Potency: qHTS inhibition
Procedure, shortened: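 Recombinant human AChE (50 mU/mL in the enzyme mix) and human liver microsomes (0.25 mg/mL final) were preincubated with compound and NADPH (0.25 mg/mL final) for 30 min at 37 C. Acetylthiocholine/DTNB was then added; thiocholine was read colorimetrically after 10 min at room temperature.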

[3] = molecular target: Cytochrome P450 2C19 (Homo sapiens) (UniProt P33261); assay: Cytochrome P450 Family 2 Subfamily C Member 19 (CYP2C19) small molecule antagonists: luciferase reporter qHTS assay (AID 1671197); note: nearly all actives have a fitted effect of over 65% in size
Procedure, shortened: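 Luminescent readout of CYP2C19 activity: luciferin product detected 20 min after adding detection reagent. Before that, compound and enzyme-substrate mix preincubated 10 min at room temperature; NADPH-regenerating system started a 1 h, 37C reaction. Ketoconazole as positive control.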

[4] = molecular target: Cytochrome P450 2C9 (Homo sapiens) (UniProt P11712); assay: Cytochrome P450 Family 2 Subfamily C Member 9 (CYP2C9) small molecule antagonists: luciferase reporter qHTS assay (AID 1671198); note: nearly all actives have a fitted effect of over 50% in size
Procedure, shortened: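 P450-Glo proluciferin substrate with CYP2C9 enzyme; 10 min RT preincubation, then NADPH regeneration 1 h at 37C; luciferin detection reagent 20 min RT, luminescence in relative luminescence units.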

[5] = molecular target: Cytochrome P450 3A4 (Homo sapiens) (UniProt P08684); assay: Cytochrome P450 Family 3 Subfamily A Member 4 (CYP3A4) small molecule antagonists: luciferase reporter qHTS assay (AID 1671201); note: nearly all actives have a fitted effect of over 50% in size
Procedure, shortened: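 Setup: enzyme-substrate mix, compound pin transfer, 10 min RT. Reaction: NADPH regeneration solution, 1 h RT. Readout: detection reagent stops turnover, luminescence measured after 20 min, expressed in relative luminescence units.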

[6] = molecular target: Cytochrome P450 1A2 (Homo sapiens) (UniProt P05177); assay: Cytochrome P450 Family 1 Subfamily A Member 2 (CYP1A2) small molecule antagonists: luciferase reporter qHTS assay (AID 1671199); note: nearly all actives have a fitted effect of over 50% in size
Procedure, shortened: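 Read-out is luminescence from luciferin detection reagent (20 min) proportional to CYP1A2 activity; compounds in DMSO preincubated 10 min with enzyme and proluciferin substrate, then NADPH regeneration solution, 1 h, room temperature.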

[7] = molecular target: Voltage-gated inwardly rectifying potassium channel KCNH2 (Homo sapiens) (UniProt Q12809); assay: Human Ether-a-go-go-Related Gene (hERG) channel small molecule antagonists: fluorescence cell-based qHTS assay (AID 1671200); note: nearly all actives have a fitted effect of over 50% in size
Procedure, shortened: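 Measured: Tl+ flux via fluorescence (480/540 nm) in hERG-expressing U2OS cells after 1 h dye loading at room temperature.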

[8] = molecular target: Cytochrome P450 2D6 (Homo sapiens) (UniProt P10635); assay: Cytochrome P450 Family 2 Subfamily D Member 6 (CYP2D6) small molecule antagonists: luciferase reporter qHTS assay (AID 1671196); note: nearly all actives have a fitted effect of over 50% in size
Procedure, shortened: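 Chemicals tested for interference with CYP2D6 activity; proluciferin substrate, NADPH regeneration, 1 h at room temperature, luminescent detection.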
Potency is the fitted concentration of half-maximal effect.

Chain of Cytochrome P450 2C19 (Homo sapiens) (P33261 whole entry, looked up): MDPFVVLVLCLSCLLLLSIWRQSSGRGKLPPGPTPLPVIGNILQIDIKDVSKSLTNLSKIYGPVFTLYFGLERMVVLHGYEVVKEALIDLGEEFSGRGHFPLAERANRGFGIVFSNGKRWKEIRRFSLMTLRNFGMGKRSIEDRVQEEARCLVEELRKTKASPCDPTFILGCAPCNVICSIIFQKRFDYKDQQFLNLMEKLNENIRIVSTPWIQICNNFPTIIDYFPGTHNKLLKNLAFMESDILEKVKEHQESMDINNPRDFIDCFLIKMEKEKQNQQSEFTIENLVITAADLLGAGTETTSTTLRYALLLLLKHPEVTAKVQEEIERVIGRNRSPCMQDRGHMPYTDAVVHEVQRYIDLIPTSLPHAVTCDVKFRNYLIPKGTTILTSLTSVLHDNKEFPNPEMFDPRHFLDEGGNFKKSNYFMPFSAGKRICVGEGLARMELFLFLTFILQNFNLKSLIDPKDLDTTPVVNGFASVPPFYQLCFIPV
Chain of Cytochrome P450 1A2 (Homo sapiens) (P05177 whole entry, looked up): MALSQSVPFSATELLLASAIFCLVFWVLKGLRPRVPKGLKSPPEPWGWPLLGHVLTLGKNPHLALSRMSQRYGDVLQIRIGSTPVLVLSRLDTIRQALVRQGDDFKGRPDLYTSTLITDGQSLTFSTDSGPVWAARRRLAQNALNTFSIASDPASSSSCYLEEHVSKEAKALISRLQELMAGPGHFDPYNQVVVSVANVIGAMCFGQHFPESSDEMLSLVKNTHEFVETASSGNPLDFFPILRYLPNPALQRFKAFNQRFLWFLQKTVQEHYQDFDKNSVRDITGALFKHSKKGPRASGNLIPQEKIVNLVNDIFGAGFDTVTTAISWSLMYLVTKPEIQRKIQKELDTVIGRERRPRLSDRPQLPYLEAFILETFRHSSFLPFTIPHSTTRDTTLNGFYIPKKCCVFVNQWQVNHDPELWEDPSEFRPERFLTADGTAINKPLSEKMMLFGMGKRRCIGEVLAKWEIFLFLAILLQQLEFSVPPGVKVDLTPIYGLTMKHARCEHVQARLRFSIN
Chain of Acetylcholinesterase (Homo sapiens) (P22303 whole entry, looked up): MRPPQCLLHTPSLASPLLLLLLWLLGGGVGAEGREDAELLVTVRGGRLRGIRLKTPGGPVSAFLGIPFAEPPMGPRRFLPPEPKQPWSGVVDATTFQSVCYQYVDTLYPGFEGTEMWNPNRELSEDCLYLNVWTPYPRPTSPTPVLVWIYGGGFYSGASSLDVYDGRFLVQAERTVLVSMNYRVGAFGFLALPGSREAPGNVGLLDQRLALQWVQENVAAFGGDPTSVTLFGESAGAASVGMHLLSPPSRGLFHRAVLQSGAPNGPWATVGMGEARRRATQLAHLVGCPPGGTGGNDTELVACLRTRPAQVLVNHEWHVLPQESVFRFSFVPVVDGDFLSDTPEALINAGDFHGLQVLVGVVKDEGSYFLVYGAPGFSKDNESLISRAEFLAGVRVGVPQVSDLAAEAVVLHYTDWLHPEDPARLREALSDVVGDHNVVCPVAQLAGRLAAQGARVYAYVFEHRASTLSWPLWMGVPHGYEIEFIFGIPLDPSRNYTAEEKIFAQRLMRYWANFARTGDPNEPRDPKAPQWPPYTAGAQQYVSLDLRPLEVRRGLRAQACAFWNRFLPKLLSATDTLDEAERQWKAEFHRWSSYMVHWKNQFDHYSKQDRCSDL
Chain of Cytochrome P450 3A4 (Homo sapiens) (P08684 whole entry, looked up): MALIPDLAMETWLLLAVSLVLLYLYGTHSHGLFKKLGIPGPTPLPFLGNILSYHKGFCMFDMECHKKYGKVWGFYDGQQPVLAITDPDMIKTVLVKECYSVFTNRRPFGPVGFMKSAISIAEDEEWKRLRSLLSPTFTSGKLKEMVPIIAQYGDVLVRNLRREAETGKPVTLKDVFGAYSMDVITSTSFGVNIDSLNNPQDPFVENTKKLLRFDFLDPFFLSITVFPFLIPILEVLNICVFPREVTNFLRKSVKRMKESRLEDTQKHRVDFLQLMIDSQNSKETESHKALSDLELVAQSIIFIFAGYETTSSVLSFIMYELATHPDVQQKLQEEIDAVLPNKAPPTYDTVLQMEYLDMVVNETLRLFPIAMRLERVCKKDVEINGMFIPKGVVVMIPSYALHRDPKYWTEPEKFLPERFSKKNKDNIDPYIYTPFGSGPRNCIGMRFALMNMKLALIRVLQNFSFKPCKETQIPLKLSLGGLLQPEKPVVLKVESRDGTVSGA
Chain of Voltage-gated inwardly rectifying potassium channel KCNH2 (Homo sapiens) (Q12809 whole entry, looked up): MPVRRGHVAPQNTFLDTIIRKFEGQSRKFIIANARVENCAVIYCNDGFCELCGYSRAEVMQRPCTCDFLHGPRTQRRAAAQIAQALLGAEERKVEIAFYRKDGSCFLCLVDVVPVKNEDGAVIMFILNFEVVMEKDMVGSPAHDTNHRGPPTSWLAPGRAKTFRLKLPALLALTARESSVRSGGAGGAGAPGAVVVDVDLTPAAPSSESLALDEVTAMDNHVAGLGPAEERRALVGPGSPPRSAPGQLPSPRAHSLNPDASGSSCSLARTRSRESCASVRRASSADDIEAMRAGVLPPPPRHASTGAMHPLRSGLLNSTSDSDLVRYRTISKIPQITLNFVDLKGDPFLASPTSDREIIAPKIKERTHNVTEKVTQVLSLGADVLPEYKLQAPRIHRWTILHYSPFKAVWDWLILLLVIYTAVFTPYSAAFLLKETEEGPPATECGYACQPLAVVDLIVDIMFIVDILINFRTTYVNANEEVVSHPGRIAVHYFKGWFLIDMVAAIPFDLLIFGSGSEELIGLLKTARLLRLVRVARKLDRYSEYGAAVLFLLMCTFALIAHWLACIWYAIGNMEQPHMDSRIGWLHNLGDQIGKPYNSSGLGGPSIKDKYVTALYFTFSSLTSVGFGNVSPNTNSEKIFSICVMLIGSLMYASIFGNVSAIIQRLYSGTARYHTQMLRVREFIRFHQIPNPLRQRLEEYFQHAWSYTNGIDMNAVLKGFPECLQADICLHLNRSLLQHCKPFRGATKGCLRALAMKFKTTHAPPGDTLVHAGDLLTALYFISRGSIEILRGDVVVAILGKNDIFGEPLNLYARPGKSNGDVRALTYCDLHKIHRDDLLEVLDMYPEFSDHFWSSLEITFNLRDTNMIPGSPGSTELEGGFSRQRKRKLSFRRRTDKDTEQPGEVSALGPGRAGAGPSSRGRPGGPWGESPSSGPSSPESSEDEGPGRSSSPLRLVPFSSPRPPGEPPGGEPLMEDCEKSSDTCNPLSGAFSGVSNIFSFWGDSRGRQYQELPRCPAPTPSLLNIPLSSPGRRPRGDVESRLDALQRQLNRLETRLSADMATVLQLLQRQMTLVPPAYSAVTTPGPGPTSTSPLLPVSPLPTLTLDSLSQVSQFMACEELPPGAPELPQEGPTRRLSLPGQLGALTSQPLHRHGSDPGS
Chain of Cytochrome P450 2D6 (Homo sapiens) (P10635 whole entry, looked up): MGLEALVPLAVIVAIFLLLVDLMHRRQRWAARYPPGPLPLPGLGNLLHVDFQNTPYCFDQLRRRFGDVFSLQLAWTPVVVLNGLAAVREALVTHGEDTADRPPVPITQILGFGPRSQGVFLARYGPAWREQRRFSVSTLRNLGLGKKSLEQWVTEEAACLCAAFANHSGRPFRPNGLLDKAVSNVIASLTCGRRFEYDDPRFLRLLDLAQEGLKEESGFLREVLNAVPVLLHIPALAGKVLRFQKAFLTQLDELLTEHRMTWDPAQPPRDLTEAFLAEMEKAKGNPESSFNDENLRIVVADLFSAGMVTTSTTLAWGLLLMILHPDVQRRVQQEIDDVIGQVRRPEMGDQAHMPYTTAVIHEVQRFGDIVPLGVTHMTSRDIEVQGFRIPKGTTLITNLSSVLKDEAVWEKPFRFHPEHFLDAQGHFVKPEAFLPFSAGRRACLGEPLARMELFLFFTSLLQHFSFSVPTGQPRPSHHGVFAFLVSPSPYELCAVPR
Chain of Cytochrome P450 2C9 (Homo sapiens) (P11712 whole entry, looked up): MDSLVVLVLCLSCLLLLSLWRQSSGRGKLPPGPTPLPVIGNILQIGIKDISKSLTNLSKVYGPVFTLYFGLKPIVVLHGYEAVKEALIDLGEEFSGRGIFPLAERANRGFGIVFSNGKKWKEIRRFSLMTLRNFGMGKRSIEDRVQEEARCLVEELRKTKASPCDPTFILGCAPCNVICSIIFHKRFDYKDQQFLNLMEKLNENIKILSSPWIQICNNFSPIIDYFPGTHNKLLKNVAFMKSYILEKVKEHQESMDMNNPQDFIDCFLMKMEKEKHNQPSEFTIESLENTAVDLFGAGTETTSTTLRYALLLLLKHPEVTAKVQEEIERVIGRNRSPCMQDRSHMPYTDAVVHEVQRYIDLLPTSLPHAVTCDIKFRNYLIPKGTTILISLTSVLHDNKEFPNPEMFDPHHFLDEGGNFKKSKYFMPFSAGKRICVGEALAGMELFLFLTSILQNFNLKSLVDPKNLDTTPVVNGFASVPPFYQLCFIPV

Compound	Potency [1]	Potency [2]	Potency [3]	Potency [4]	Potency [5]	Potency [6]	Potency [7]	Potency [8]
CS/C(C)=N/OC(=O)N(C)SN(C)C(=O)O/N=C(\C)SC	0.71 µM (active)	31.7 µM (active)	71 µM (active)	79.6 µM (active)	inactive	–	–	–
OCCCBr	inactive	inactive	3.99 µM (active)	–	–	61.8 µM (active)	inactive	–
O=C1c2ccccc2C(=O)C1C(=O)C(c1ccccc1)c1ccccc1	inactive	inactive	21.9 µM (active)	1.38 µM (active)	inactive	–	–	–
C[C@]12CC[C@H]3[C@@H](CCC4=CC(=O)CC[C@@H]43)[C@@H]1CC[C@@H]2OC(=O)CCC1CCCCC1	inactive	inactive	–	17.4 µM (active)	inactive	–	–	inactive
CCCN(CCCl)c1c([N+](=O)[O-])cc(C(F)(F)F)cc1[N+](=O)[O-]	inactive	inactive	17.8 µM (active)	20 µM (active)	22.4 µM (active)	–	–	–
CC1(C)[C@H](C=C(Cl)Cl)[C@@H]1C(=O)O[C@@H](C#N)c1cccc(Oc2ccccc2)c1	inactive	inactive	7.96 µM (active)	3.56 µM (active)	inactive	inactive	inactive	–
Cn1cc[n+](C)c1 (tested in a mixture with another compound)	inactive	inactive	–	–	inactive	inactive	inactive	inactive
CC(C)(C)C(O)C(Oc1ccc(Cl)cc1)n1cncn1 (stereo not drawn)	inactive	inactive	0.796 µM (active)	33.6 µM (active)	–	–	inactive	–
Nc1ccc(N=Nc2ccc(-c3ccc(N=Nc4c(S(=O)(=O)O)cc5cc(S(=O)(=O)O)c(N=Nc6ccccc6)c(O)c5c4N)cc3)cc2)c(N)c1	inactive	inactive	inactive	–	–	–	inactive	–
CC[C@H]1C[C@H]2[C@@H]3CCC4=CC(=O)CC[C@@H]4[C@H]3CC[C@]2(C)[C@H]1O	inactive	inactive	–	–	inactive	inactive	inactive	inactive
O=[Se]=O	inactive	inactive	–	–	inactive	–	–	inactive
NS(=O)(=O)C(F)(F)C(F)(F)C(F)(F)C(F)(F)C(F)(F)C(F)(F)C(F)(F)C(F)(F)F	inactive	inactive	–	–	inactive	inactive	inactive	inactive
COC(=O)C(C)N(C(=O)Cc1ccccc1)c1c(C)cccc1C (stereo not drawn)	inactive	inactive	3.56 µM (active)	–	inactive	inactive	inactive	–
O=[N+]([O-])c1ccc(F)c([N+](=O)[O-])c1	inactive	inactive	inactive	32 µM (active)	inactive	inactive	inactive	–
CCCCNP(N)(N)=S	inactive	inactive	50.2 µM (active)	35.6 µM (active)	inactive	inactive	–	–
N#CCC#N	inactive	inactive	inactive	63.3 µM (active)	–	inactive	–	–
CC(=O)c1cc2c(cc1C)C(C)(C)C(C)CC2(C)C (stereo not drawn)	inactive	inactive	–	35.6 µM (active)	25.2 µM (active)	–	13.8 µM (active)	inactive

Compound	Potency [1]	Potency [2]	Potency [3]	Potency [4]	Potency [5]	Potency [6]	Potency [7]	Potency [8]
BrCC(Br)C1CCC(Br)C(Br)C1 (stereo not drawn)	inactive	inactive	11.2 µM (active)	31.6 µM (active)	inactive	–	–	–
CC(=O)NC1CCSC1=O (stereo not drawn)	–	inactive	inactive	–	inactive	inactive	inactive	inactive
CC(C)N(C(=O)COc1nnc(C(F)(F)F)s1)c1ccc(F)cc1	–	inactive	1 µM (active)	35.6 µM (active)	inactive	39.9 µM (active)	–	inactive
CN1C[C@H](CNC(=O)OCc2ccccc2)C[C@@H]2c3cccc4c3c(cn4C)C[C@H]21	0.871 µM (active)	30.9 µM (active)	–	inactive	inactive	inactive	3.38 µM (active)	–
CCC(C)(NC(=O)c1cc(Cl)c(C)c(Cl)c1)C(=O)CCl (stereo not drawn)	–	inactive	25.3 µM (active)	35.8 µM (active)	6.37 µM (active)	2.26 µM (active)	–	35.8 µM (active)
O=C(O)CC(Cl)C(=O)O (stereo not drawn)	–	inactive	inactive	inactive	inactive	inactive	inactive	inactive
Nc1nc(=S)[nH][nH]1	–	inactive	25.2 µM (active)	31.7 µM (active)	inactive	–	inactive	44.8 µM (active)
COCCOCCO	inactive	inactive	–	–	–	–	inactive	–
ClCc1ccccc1	inactive	inactive	–	inactive	inactive	–	inactive	–
O=[N+]([O-])c1cc(C(F)(F)F)cc([N+](=O)[O-])c1Cl	–	inactive	40.1 µM (active)	17.9 µM (active)	inactive	–	–	17.9 µM (active)
CC(Cl)C(C)Cl (stereo not drawn)	–	inactive	inactive	inactive	inactive	–	inactive	inactive
O=C(Nc1ccccc1)Nc1cnns1	–	inactive	39.9 µM (active)	35.6 µM (active)	3.56 µM (active)	3.56 µM (active)	inactive	31.7 µM (active)
O=S1(=O)OC(c2cc(Br)c(O)c(Br)c2)(c2cc(Br)c(O)c(Br)c2)c2ccccc21	–	inactive	73 µM (active)	16.3 µM (active)	–	32.6 µM (active)	inactive	58 µM (active)
CCCN(CCC)c1c([N+](=O)[O-])cc(S(C)(=O)=O)cc1[N+](=O)[O-]	inactive	inactive	–	28.3 µM (active)	20 µM (active)	inactive	–	–
ClCC(Br)CBr (stereo not drawn)	–	inactive	inactive	inactive	inactive	–	–	inactive
c1ccc(CN2CCNCC2)cc1	–	inactive	inactive	inactive	inactive	–	inactive	17.2 µM (active)
